Measured values reported in PubChem BioAssay AID504834 (National Center for Advancing Translational Sciences (NCATS), 2011).
Screen size: about 320,000 compounds; about 22,000 (6.9%) were called active. About 27% were inconclusive and are not listed. What follows is part of a selection rich in actives, with near analogues and random picks from the rest. A number with no mark means an inactive call. Calls come from the whole dose curve; as a rule, active = well fitted inhibition curve with a large enough effect; inconclusive = small, poorly fitted or top-dose-only effect, or another doubt; inactive = no such curve, though single readings can be large or run the other way.
% is set by controls: 0 for no effect and ±100 for the full control effect; potency is the fitted concentration of half-maximal effect.

Experiment: Primary qHTS for delayed death inhibitors of the malarial parasite plastid, 96 hour incubation
Conditions: P. falciparum luciferase reporter growth; series mostly up to 28.7 µM; activity change, negative = inhibition: at the top concentration
Outline: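 P. falciparum expressing integrated firefly luciferase grown in erythrocytes (2% hematocrit, 0.05% parasitemia final) with compounds for 96 hours at 37 C, 5% CO2. Growth inhibition read as loss of luminescence after adding luciferase detection reagent.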
With `CS(=O)(=O)N1CCN(CC(=O)NC2CCCC2)CC1` the “activity change, negative = inhibition” value was 9.01%.
With `O=C(Nc1cccc(Cl)c1N1CCOCC1)c1cccnc1` the Potency was 9.28 µM (active).
With `CCCCn1c(N)c(N(CCC(C)C)C(=O)c2ccc(COc3ccccc3)o2)c(=O)[nH]c1=O` the “activity change, negative = inhibition” value was -4.62%.
In the case of `CN(C)C(=O)COC(=O)c1cccc(S(=O)(=O)N2CC3(C)CC2CC(C)(C)C3)c1` (stereo unspecified), the “activity change, negative = inhibition” value is reported as -7.05%.
With `CC1CCCCN1CCCNc1ccc(C(CC(N)=O)NC(=O)c2ccccc2)cc1[N+](=O)[O-]` (stereo unspecified) the “activity change, negative = inhibition” value was -34.8%.
In the case of `O=C1N[C@@H](Cc2ccccc2)C(=O)N2[C@H]1C[C@]1(Br)c3ccccc3N(S(=O)(=O)c3ccccc3)[C@H]21`, the “activity change, negative = inhibition” value is reported as -39.5%.
In the case of `COc1cccc(Cn2cnc3c([N+](=O)[O-])c(C)c(C)cc32)c1`, the “activity change, negative = inhibition” value is reported as -13.7%.
For `O=C(NCc1ccccc1Cl)NC(=O)c1csc([N+](=O)[O-])c1`, the “activity change, negative = inhibition” value was 10.9%.
For `COc1ccc(N=C(C)c2sc3ccccc3c2O)cc1`, the “activity change, negative = inhibition” value was 166%.
For `Cc1ccc(OCc2nc3ccccc3n2C)cc1`, the “activity change, negative = inhibition” value was 1.42%.
In the case of `COc1ccc(/C=N/Nc2cc(N3CCOCC3)nc(C)n2)c(OC)c1`, the “activity change, negative = inhibition” value is reported as -10.6%.
For `COc1ccccc1OCCOc1ccc(/C=C2\C(=N)N3N=C(C)SC3=NC2=O)cc1`, the “activity change, negative = inhibition” value was 21.5%.
In the case of `CCc1ccc(C(CNc2nc(C(F)(F)F)nc3ccccc23)N(C)C)cc1` (stereo unspecified), the Potency is reported as 11.7 µM (active).
In the case of `CCn1c(C)cc(=O)cc1-c1ccc(Cl)cc1`, the “activity change, negative = inhibition” value is reported as -8.16%.
For `COc1ccc(S(=O)(=O)NCCOc2ccccc2)cc1F`, the “activity change, negative = inhibition” value was 14.1%.
With `Cc1ccc(C(=O)C(C)OC(=O)Cc2n[nH]c(=O)c3ccccc23)cc1C` (stereo unspecified) the “activity change, negative = inhibition” value was 19.1%.
For `O=C(NCC1CCCO1)c1ccc(S(=O)(=O)Nc2ccc(F)cc2)cc1` (stereo unspecified), the “activity change, negative = inhibition” value was 33.4%.
In the case of `O=C(OCc1ccc([N+](=O)[O-])cc1)C1CC(=O)N(Cc2ccccc2Cl)C1` (stereo unspecified), the “activity change, negative = inhibition” value is reported as 58.7%.
For `CCOC(=O)C1=C(C)Nc2nc3ccccc3n2C1c1cccs1` (stereo unspecified), the “activity change, negative = inhibition” value was -13.8%.
In the case of `Cc1ccccc1N1CCN(Cc2nc(Cc3ccccc3F)no2)CC1`, the “activity change, negative = inhibition” value is reported as 34.5%.
In the case of `COCCCNC(=O)CN1C(=O)CSc2ccc(S(=O)(=O)N3CCOCC3)cc21`, the “activity change, negative = inhibition” value is reported as 6.67%.
For `CCCCC(NS(=O)(=O)c1ccc(C)cc1)C(=O)Oc1ccc2c3c(c(=O)oc2c1)CCC3` (stereo unspecified), the “activity change, negative = inhibition” value was 19.9%.
With `CC[C@]1(O)C[C@@H]2CN(CCc3c([nH]c4ccccc34)[C@@](C(=O)OC)(c3cc4c(cc3OC)N(C)[C@H]3[C@@](O)(C(=O)OC)[C@H](OC(C)=O)[C@]5(CC)C=CCN6CC[C@]43[C@@H]65)C2)C1` the Potency was 0.147 µM (active).
For `CCCC(=O)Nc1ccc2c(c1)nc(CCNC(=O)c1ccco1)n2C`, the “activity change, negative = inhibition” value was 0%.
With `CCC1Sc2ccc(S(=O)(=O)CCC(=O)NCc3cccs3)cc2NC1=O` (stereo unspecified) the “activity change, negative = inhibition” value was 6.87%.
In the case of `O=C(CNC(=O)c1ccccc1)Oc1ccc([N+](=O)[O-])cc1`, the “activity change, negative = inhibition” value is reported as 1.08%.
For `CCOc1ccc2[nH]c(C(=O)N/N=C/c3cccc(OC)c3OC)cc2c1`, the “activity change, negative = inhibition” value was 17.8%.
With `CSc1ccc(CNCCN2CCOCC2)cc1` the “activity change, negative = inhibition” value was -19%.
With `CCn1ccnc1CN(C)C(=O)c1cc(COc2ccc(-n3cncn3)cc2)on1` the “activity change, negative = inhibition” value was 14.7%.
With `O=C(COc1cccc(-n2cnnn2)c1)NCCC1=CCCCC1` the Potency was 10.4 µM (active).
In the case of `O=C(c1ccc(Br)o1)N1CCN(CCOc2ccccc2)CC1`, the “activity change, negative = inhibition” value is reported as -12.7%.
With `COc1ccc(COC(=O)NC(C(=O)O)c2ccccc2)cc1` (stereo unspecified) the “activity change, negative = inhibition” value was 82%.
For `N#Cc1nc(Cc2cccc3ccccc23)oc1NCc1ccc2c(c1)OCO2`, the Potency was 14.7 µM (active).
With `Cc1ccc2nc(-c3cccc(Br)c3)cc(C(=O)Nn3cnnc3)c2c1` the “activity change, negative = inhibition” value was -3.98%.
In the case of `O=C(Cn1c(NCCO)nc2ccccc21)c1ccc(Cl)cc1Cl`, the “activity change, negative = inhibition” value is reported as 26.7%.
With `O=S(=O)(NCCc1ccccn1)c1cc(Cl)cc(Cl)c1O` the “activity change, negative = inhibition” value was 27.7%.
In the case of `CCOC(=O)COc1ccc(Cl)cc1C1NC(=O)NC(C)=C1C(C)=O` (stereo unspecified), the “activity change, negative = inhibition” value is reported as -16%.
For `COc1cccc(C(=O)N2CCC(n3nccc3NC(=O)C3CCOC3)CC2)c1` (stereo unspecified), the “activity change, negative = inhibition” value was 64.6%.
With `CC(=O)Nc1ccc(NC(=O)C(C)OC(=O)C2CC(=O)N(CCc3ccccc3)C2)cc1` (stereo unspecified) the “activity change, negative = inhibition” value was 0.835%.
For `CCOc1ccc(N2CC(C(=O)NCCN3C(=O)S/C(=C\c4cccnc4)C3=O)CC2=O)cc1` (stereo unspecified), the “activity change, negative = inhibition” value was 14.5%.
With `COc1ccccc1CSc1nc2ccccc2[nH]1` the “activity change, negative = inhibition” value was -3.5%.
With `O=C(CC1SC(N2CCCC2)=NC1=O)Nc1ccc(C(=O)NCCc2ccc(F)cc2)cc1` (stereo unspecified) the Potency was 10.4 µM (active).
In the case of `CC(=O)Nc1cccc(OCC(=O)/C=C2\N(C)c3ccccc3C2(C)C)c1`, the Potency is reported as 0.828 µM (active).
For `CSc1nnc2ccc(-c3ccc(C)cc3)nn12`, the “activity change, negative = inhibition” value was 16.1%.
For `CC1(C)c2[nH]c3ccccc3c2C[C@H]2C(=O)N(N)CC(=O)N21`, the “activity change, negative = inhibition” value was 24.9%.
For `Cc1ccc(-n2ncc3c2ncn2nc(-c4ccco4)nc32)c(C)c1`, the “activity change, negative = inhibition” value was 44.3%.
In the case of `CCCC(C(=O)NCc1ccco1)N(C(=O)CNS(=O)(=O)c1ccccc1)C1CCCC1` (stereo unspecified), the Potency is reported as 10.4 µM (active).
In the case of `NC(=O)Nc1cccc(C(F)(F)F)c1`, the “activity change, negative = inhibition” value is reported as 28.4%.
With `COc1ccc(CCNc2nc3ccc(C)cc3n3cnnc23)cc1OC` the “activity change, negative = inhibition” value was 20.1%.
For `COc1ccc(CCN2CNc3c(c(=O)n(C)c(=O)n3C)C2)cc1OC`, the Potency was 13.1 µM (active).
With `O=C(CCS(=O)(=O)c1ccccc1)NC1CCCC1` the “activity change, negative = inhibition” value was 8.16%.
For `Cc1cc(OCC(=O)Nc2c(C)n(C)n(-c3ccccc3)c2=O)ccc1[N+](=O)[O-]`, the “activity change, negative = inhibition” value was -12.6%.
With `COc1cc(NC(=S)N2CCCC(C)C2)cc(OC)c1OC` (stereo unspecified) the Potency was 10.4 µM (active).
In the case of `CCOC(=O)c1c(-c2ccccc2)csc1NC(=S)NC(=O)c1ccccc1`, the “activity change, negative = inhibition” value is reported as 38.7%.
In the case of `CN(CCC(=O)Nc1cc(S(=O)(=O)N(C)C)ccc1Cl)CC(=O)Nc1ccc(F)cc1`, the “activity change, negative = inhibition” value is reported as -14.6%.
In the case of `CCOc1cccc(-c2nn3c(-c4ccccn4)nnc3s2)c1`, the Potency is reported as 8.28 µM (active).
With `CC1C(=O)Nc2ccccc2N1C(=O)c1ccc(F)cc1F` (stereo unspecified) the “activity change, negative = inhibition” value was 4.46%.
For `COc1ccc(OC)c(-c2csc(-c3cccs3)n2)c1`, the “activity change, negative = inhibition” value was 69%.
With `CCOCCn1c(-c2ccccc2)nc2ccccc21` the “activity change, negative = inhibition” value was 4.72%.
For `COc1ccc(NC(=S)Nc2ccccc2Cl)cn1`, the “activity change, negative = inhibition” value was 30.6%.
With `C/C(Cc1ccccc1)=N\NC(=O)CNC(=O)c1ccccc1Cl` the “activity change, negative = inhibition” value was 41.4%.
In the case of `CCc1c(C)nc2cc(-c3cccs3)[nH]n2c1=O`, the Potency is reported as 2.08 µM (active).
For `O=C(c1cccc([N+](=O)[O-])c1)N1CCN(Cc2ccccc2)CC1`, the “activity change, negative = inhibition” value was -4.42%.
In the case of `O=C(/C=C/c1cccc(F)c1)NC1CC1`, the “activity change, negative = inhibition” value is reported as 4.57%.
In the case of `C/C(=N\NC(=O)c1ccoc1C)c1ccccc1O`, the “activity change, negative = inhibition” value is reported as 163%.
For `COc1cc(C(=O)OCC(=O)NC(C)CCc2ccccc2)cc(OC)c1OC` (stereo unspecified), the “activity change, negative = inhibition” value was -12.3%.
In the case of `CC(C(=O)NCCc1ccc(S(N)(=O)=O)cc1)N1C(=O)CC(C)(C)Sc2ccccc21` (stereo unspecified), the “activity change, negative = inhibition” value is reported as 8.48%.
In the case of `CCOC(=O)c1ccccc1NC(=O)COC(=O)CCC(=O)N1CCOCC1`, the “activity change, negative = inhibition” value is reported as -0.129%.
With `COc1ccccc1-c1nnc(SCC(=O)Nc2ccccc2)o1` the “activity change, negative = inhibition” value was 41.6%.
With `CC1CC(C)CN(C(=O)CCNC(=O)Cn2cnc3ccccc3c2=O)C1` (stereo unspecified) the “activity change, negative = inhibition” value was -3.35%.
With `O=c1cc(N2CCN(Cc3ccccc3)CC2)c(-c2ccccc2)n[nH]1` the “activity change, negative = inhibition” value was 6.44%.
